Assay results from PubChem BioAssay (NCATS).
Results filed as inconclusive are left out. Activity calls are given as the source filed them. The call rests on the fitted dose curve; in most records, active means well fitted curve in the direction sought with a large enough effect; inconclusive means small, poorly fitted or top-dose-only effect, or another doubt; inactive means no such curve, though single readings can be large; an effect the other way counts as inactive or inconclusive.

Key:
MCC-13 = assay: qHTS assay to identify novel small-molecules to repurpose for Merkel cell carcinoma treatment (AID 1296009); conditions: MCC and control cell lines, CellTiter-Glo viability, 72 h; series mostly up to 46 µM; further: nearly all actives have a fitted effect of over 60% in size
Summary of the method: (§1)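 Cells were incubated with compound for 72 hr at 37 degree celsius before CellTiter-Glo addition. Luminescence was normalized with no-cell wells as full cytotoxicity and DMSO as baseline.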

MCC-26 = assay: as above; conditions: MCC and control cell lines, CellTiter-Glo viability, 72 h; series mostly up to 46 µM
Summary of the method: as §1

MKL-1 = assay: as above; conditions: MCC and control cell lines, CellTiter-Glo viability, 72 h; series mostly up to 46 µM
Summary of the method: as §1

MKL-2 = assay: as above; conditions: MCC and control cell lines, CellTiter-Glo viability, 72 h; series mostly up to 46 µM
Summary of the method: as §1

UISO = assay: as above; conditions: MCC and control cell lines, CellTiter-Glo viability, 72 h; series mostly up to 46 µM
Summary of the method: as §1

WaGa = assay: as above; conditions: MCC and control cell lines, CellTiter-Glo viability, 72 h; series mostly up to 46 µM
Summary of the method: as §1

C33A = assay: Primary qHTS to identify gynecologic anti-cancer compounds using libraries of approved drugs and bioactive compounds (AID 1345084); conditions: Gynecologic cancer cell panel viability, ATPlite luminescence, 48 h; series mostly up to 57.5 µM; further: nearly all actives have a fitted effect of over 55% in size
Summary of the method: (§2)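 Cytotoxicity screen measuring ATP content by luciferase luminescence. Each compound is applied at five concentrations for 48 h at 37 C with 5% CO2.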

CAOV3 = assay: as above; conditions: Gynecologic cancer cell panel viability, ATPlite luminescence, 48 h; series mostly up to 57.5 µM
Summary of the method: as §2

CASKI = assay: as above; conditions: Gynecologic cancer cell panel viability, ATPlite luminescence, 48 h; series mostly up to 57.5 µM
Summary of the method: as §2

Es-2 = assay: as above; conditions: Gynecologic cancer cell panel viability, ATPlite luminescence, 48 h; series mostly up to 57.5 µM
Summary of the method: as §2

HeLa = assay: as above; conditions: Gynecologic cancer cell panel viability, ATPlite luminescence, 48 h; series mostly up to 57.5 µM
Summary of the method: as §2

Hek293T = assay: as above; conditions: Gynecologic cancer cell panel viability, ATPlite luminescence, 48 h, control line for the selectivity index; series mostly up to 57.5 µM
Summary of the method: as §2

JEG-3 = assay: as above; conditions: Gynecologic cancer cell panel viability, ATPlite luminescence, 48 h; series mostly up to 57.5 µM
Summary of the method: as §2

OV90 = assay: as above; conditions: Gynecologic cancer cell panel viability, ATPlite luminescence, 48 h; series mostly up to 57.5 µM
Summary of the method: as §2

PA-1 = assay: as above; conditions: Gynecologic cancer cell panel viability, ATPlite luminescence, 48 h; series mostly up to 57.5 µM
Summary of the method: as §2

Tov-21-G = assay: as above; conditions: Gynecologic cancer cell panel viability, ATPlite luminescence, 48 h; series mostly up to 57.5 µM
Summary of the method: as §2

Tov112D = assay: as above; conditions: Gynecologic cancer cell panel viability, ATPlite luminescence, 48 h; series mostly up to 57.5 µM
Summary of the method: as §2

SKOV3 = assay: as above; conditions: Gynecologic cancer cell panel viability, ATPlite luminescence, 48 h; series mostly up to 57.5 µM
Summary of the method: as §2

NIH3T3 = assay: qHTS assay to identify novel small-molecules to repurpose for Merkel cell carcinoma treatment (AID 1296009); conditions: MCC and control cell lines, CellTiter-Glo viability, 72 h; at 44.8 µM (top of the series) unless noted; further: nearly all actives have a fitted effect of over 60% in size
Summary of the method: as §1

Measured: Potency

O=C(O)COC(=O)Cc1ccccc1Nc1c(Cl)cccc1Cl
not listed: SKOV3 | NIH3T3
inactive: all other assays above

Cn1c(=O)c2c(ncn2CCO)n(C)c1=O
not listed: NIH3T3
inactive: all other assays above

O=C(Cn1ccnc1[N+](=O)[O-])NCc1ccccc1
not listed: NIH3T3
inactive: all other assays above

Cc1cc(C)c(NC(=O)CN(CC(=O)O)CC(=O)O)c(C)c1Br
not listed: CAOV3 | NIH3T3
inactive: all other assays above

COc1ccc(Cc2cnc(N)nc2N)cc1OC
not listed: SKOV3 | NIH3T3
inactive: all other assays above

CC[N+](C)(CC)CCOC(=O)C1c2ccccc2Oc2ccccc21
not listed: SKOV3 | NIH3T3
inactive: all other assays above

C[C@@H]1CCC[C@H](C)N1
not listed: NIH3T3
inactive: all other assays above

Cc1cc(OI)c(C(C)C)cc1-c1cc(C(C)C)c(OI)cc1C
not listed: CAOV3 | NIH3T3
inactive: all other assays above

CC(=O)N[C@@H](Cc1ccc(O)cc1)C(=O)O
not listed: CAOV3 | NIH3T3
inactive: all other assays above

O=C(O)c1ccc(OCCCOc2ccc(C(=O)O)cc2)cc1
not listed: NIH3T3
inactive: all other assays above

CCN(CC)CCOC(=O)C(c1ccccc1)c1ccccc1
not listed: NIH3T3
inactive: all other assays above

C1CCN2C[C@@H]3C[C@@H](CN4CCCC[C@@H]34)[C@H]2C1
not listed: OV90 | NIH3T3
inactive: all other assays above

CCc1cccc(CC)c1NC(=O)CN(CC(=O)O)CC(=O)O
not listed: MCC-26 | NIH3T3
inactive: all other assays above

CC[N+](CC)(CC(=O)Nc1c(C)cccc1C)Cc1ccccc1
not listed: CAOV3 | NIH3T3
inactive: all other assays above

NC(=O)NS(=O)(=O)c1ccc(N)cc1
not listed: MCC-26
inactive: all other assays above

O=C(CCBr)N1CCN(C(=O)CCBr)CC1
not listed: MCC-26 | CAOV3 | SKOV3
inactive: all other assays above

COc1ccccc1Oc1c(NS(=O)(=O)c2ccc(C(C)(C)C)cc2)nc(-c2ncccn2)nc1OCCO
not listed: MCC-13
inactive: all other assays above

COc1ccccc1OC(=O)Oc1ccccc1OC
not listed: MCC-26 | NIH3T3
inactive: all other assays above

O=c1[nH]c(=O)c2ccccc2o1
not listed: CAOV3 | NIH3T3
inactive: all other assays above

O=C(O)CCC(=O)O
not listed: MCC-26 | NIH3T3
inactive: all other assays above

CC(O)CCCCn1c(=O)c2c(ncn2C)n(C)c1=O (stereo not drawn)
not listed: CAOV3 | NIH3T3
inactive: all other assays above

CC1CCN(CCCC(=O)c2ccc(F)cc2)CC1
not listed: MCC-26 | NIH3T3
inactive: all other assays above

Cc1[nH]c(C)c(Cl)c(=O)c1Cl
not listed: CAOV3 | NIH3T3
inactive: all other assays above

Cc1ccc(C(C)C)c(O)c1
not listed: MCC-26 | NIH3T3
inactive: all other assays above

CCS(=O)(=O)CCn1c([N+](=O)[O-])cnc1C
not listed: CAOV3 | CASKI | NIH3T3
inactive: all other assays above

C=CCSCC1Nc2cc(Cl)c(S(N)(=O)=O)cc2S(=O)(=O)N1 (stereo not drawn)
not listed: CAOV3 | NIH3T3
inactive: all other assays above

OCc1ccc(Cl)cc1Cl
not listed: MCC-26 | CAOV3 | SKOV3
inactive: all other assays above

CC(=O)Nc1cccc(O)c1
not listed: MCC-26 | NIH3T3
inactive: all other assays above

CCCCCCCC(=O)OCC(COC(=O)CCCCCCC)OC(=O)CCCCCCC
not listed: MCC-26 | CAOV3 | NIH3T3
inactive: all other assays above

NC(=O)CCCCC1CCSS1 (stereo not drawn)
not listed: MCC-26 | NIH3T3
inactive: all other assays above

O=C(NCCCN1CCOCC1)c1ccc(Cl)cc1
not listed: MCC-26
inactive: all other assays above

Cc1c(NC(C)C)c(=O)n(-c2ccccc2)n1C
not listed: MCC-26 | CAOV3 | SKOV3
inactive: all other assays above

Nc1ccncc1N
not listed: MCC-26 | NIH3T3
inactive: all other assays above

Cc1ccc2c(c1)c1c3n2CCNC3CCC1 (stereo not drawn)
not listed: CAOV3 | SKOV3 | NIH3T3
inactive: all other assays above

CC(=O)NS(=O)(=O)c1ccc(N)cc1
not listed: MCC-26 | NIH3T3
inactive: all other assays above

O=C(NCN1CCOCC1)c1cnccn1
not listed: MCC-26 | CAOV3 | NIH3T3
inactive: all other assays above

CC(N)CCCC(C)(C)O (stereo not drawn)
not listed: MCC-26
inactive: all other assays above

O=C1c2cccc(O)c2C(=O)c2c(O)cccc21
not listed: CAOV3 | NIH3T3
inactive: all other assays above

Cc1cc(=O)[nH]c(=S)[nH]1
not listed: MCC-26 | SKOV3
inactive: all other assays above

CC(=O)Nc1ccccc1
not listed: MCC-26
inactive: all other assays above

Cc1c(Cn2ccnc2)c2ccccc2n1CCC(=O)O
not listed: MCC-26 | CAOV3 | SKOV3 | NIH3T3
inactive: all other assays above

Nc1c2c(nc3c1CCC3)CCCC2
not listed: MCC-26 | NIH3T3
inactive: all other assays above

CC(=O)N[C@@H](CC(C)C)C(=O)O
not listed: CAOV3 | NIH3T3
inactive: all other assays above

COc1ccc(C(=O)NCc2ccc(OCCN(C)C)cc2)cc1OC
not listed: CAOV3 | NIH3T3
inactive: all other assays above

CCOc1ccccc1O[C@H](c1ccccc1)[C@H]1CNCCO1
not listed: CAOV3 | SKOV3 | NIH3T3
inactive: all other assays above

CC(CN(C)C)C(C)(O)Cc1ccc(Cl)cc1 (stereo not drawn)
not listed: MCC-26
inactive: all other assays above

NS(=O)(=O)c1cc2c(cc1C(F)(F)F)NCNS2(=O)=O
not listed: MCC-26 | CAOV3 | NIH3T3
inactive: all other assays above

O=C(/C=C/c1ccccc1)OCc1ccccc1
not listed: MCC-26 | NIH3T3
inactive: all other assays above

Cc1ccc(S(=O)(=O)NC(=O)NC2CCCCC2)cc1
not listed: MCC-26 | NIH3T3
inactive: all other assays above

CC1(C)[C@@H](OC(=O)CCC(=O)O)CC[C@]2(C)[C@H]3C(=O)C=C4[C@@H]5C[C@@](C)(C(=O)O)CC[C@]5(C)CC[C@@]4(C)[C@]3(C)CC[C@@H]12
not listed: MCC-26
inactive: all other assays above

C=CCNC(N)=S
not listed: MCC-26 | NIH3T3
inactive: all other assays above
